{"source": "PubChem BioAssay", "note": "Values without a mark were called inactive.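 Rule for the calls: active = viability loss from added drug above about 55%, and viability with drug at most 40%, in both replicates (limit read from the data, passing the limit was not always enough); inconclusive = both conditions met in only one replicate; inactive = neither replicate meets both conditions.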", "data": [{"assay": "MRP1 drug-resistance reversers in H69AR cells – cell-based, doxorubicin co-treatment, pilot screen (AID 601)", "conditions": "H69AR cells + 2 uM doxorubicin, CellTiter-Glo, 72 h; at 10 µM; hits give high values", "units": {"differential viability (reversal)": "%"}, "values": [{"molecule": "CCOC(=O)C1CCCN(C(=O)c2cccs2)C1", "note": "(stereo not given)", "differential viability (reversal)": 15.4}, {"molecule": "O=C(CSc1nnc(-c2ccccc2)o1)N1CCN(c2ccccc2)CC1", "differential viability (reversal)": 3.54}, {"molecule": "CCOC(=O)N1CCN(C(=O)Nc2ccc3oc(C)nc3c2)CC1", "differential viability (reversal)": -0.96}, {"molecule": "O=C(CSc1nc2ccccc2o1)N1CCN(c2ccc(Cl)cc2)CC1", "differential viability (reversal)": 1.47}, {"molecule": "CCCC(=O)N1CCN(c2ccc(NC(=O)c3ccc(Br)o3)cc2)CC1", "differential viability (reversal)": 3.6}, {"molecule": "COC(=O)c1[nH]c(C)c(/C(O)=C2\\C(=O)C(=O)N(CCCN3CCOCC3)C2c2ccccn2)c1C", "note": "(stereo not given)", "differential viability (reversal)": 7.94}, {"molecule": "CCn1c(CSc2nc(C)cc(C)n2)nnc1SCC(=O)Nc1ccccc1", "differential viability (reversal)": 4.12}, {"molecule": "CN(C)c1oc(-c2ccccc2Cl)nc1C#N", "differential viability (reversal)": 16.8}, {"molecule": "Cc1ccccc1C(=O)N1CCC(C(=O)Nc2ccc(S(=O)(=O)N3CCCC3)cc2)CC1", "differential viability (reversal)": -3.87}, {"molecule": "Cc1ccc(-c2[nH]nc3c2C(c2ccoc2)C(C#N)=C(N)O3)cc1C", "note": "(stereo not given)", "differential viability (reversal)": 0.74}, {"molecule": "CCOC(=O)CN(C)Cc1c[nH]c2ccccc12", "differential viability (reversal)": -11.6}, {"molecule": "Cc1cccc(-n2ncc3c(NCc4ccccn4)ncnc32)c1", "differential viability (reversal)": 1.75}, {"molecule": "CCCCOc1ccc(C(=O)Nc2ccc(N3CCN(C(=O)C(C)C)CC3)cc2)cc1", "differential viability (reversal)": -6.69}, {"molecule": "COc1ccc(N(CC(=O)Nc2ccc(F)c(Cl)c2)S(=O)(=O)c2c(C)noc2C)cc1", "differential viability (reversal)": -7.84}, {"molecule": "O=C(c1ccc(-c2ccccc2)cc1)N1CCC(C(=O)N2CCCC2)CC1", "differential viability (reversal)": 12.4}]}]}
